# Only some compounds are listed: those with a hit (about 5.2% of all), similar ones and a draw of the others.
# esBAF inh – Bmi1 luciferase reporter increase in mESCs, primary screen, esBAF inhibitor project, mouse ES cells, Bmi1 luciferase knock-in, single point; 24 h; 100% = twice the neutral-well signal; reporter increase, % at 12.5 µM; AID 602393, 2012; 350,000 tested, 2% active; in the data active means activation above about 40%;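 further: a rise in the Bmi1 reporter signal indicates esBAF inhibition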
# SMARCA2 act – SMARCA2 (BRM) function activators, primary screen, cell-based, luminescence, high throughput; MG213 cells, MMTV-luciferase reporter, dexamethasone, overnight; activation, % at 9.1 µM; 370,000 tested, 1% active; in the data active means activation above about 7.8%
# GRIN3A LBD mod – binders of NR3A ligand-binding domain, primary screen, biophysical, differential scanning fluorimetry, uHTS. NR3A LBD differential scanning fluorimetry, Tm shift; 0% = protein alone, 100% = glycine-bound protein. Glutamate receptor ionotropic, NMDA 3A (GRIN3A) ligand-binding domain. 340,000 tested, 2.5% active. Tm shift relative to glycine control, % at 25 µM;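 active means melting temperature shift of at least 10% of the positive control shift, at one fixed dose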
# SKN-1 block – suppressors of acrylamide-induced Pgst-4::GFP reporter in worms, primary screen, SKN-1 inhibitor project, whole organism, uHTS, GFP/RFP fluorescence ratio, strain VP596; C. elegans VP596 Pgst-4::GFP/RFP ratio, 24 h; inhibition, % at 21.8 µM; 360,000 tested, 0.49% active; AID 624304, 2012;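 active means interference check ratio from 0.5 to 1.5 plus GFP to RFP signal ratio inhibition reaching or exceeding a fixed threshold, cut at about 30% in these data, passing the limit was not always enough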
# Vif imaging – HIV Vif self-association inhibitors, primary screen, imaging, HEK293T, single point | AID 602346, 2012 | 340,000 tested, 0.35% active | HEK293T cells, Vif self-association by quenched fluorescence, 24 h | inhibition, % at 7.49 µM; in the data active means inhibition above about 50%, passing the limit was not always enough
# NadD block – inhibitors of S. aureus NadD, primary screen, biochemical, colorimetric, uHTS; purified NadD enzyme, colorimetric absorbance read-out; inhibition, % at 20 µM; 360,000 tested, 0.78% active; AID 602399, 2012; in the data active means inhibition above about 26%
# Numbers stand for hits; n = inactive; x = not tested or not shown.
SMILES,esBAF inh,SMARCA2 act,GRIN3A LBD mod,SKN-1 block,Vif imaging,NadD block
CN1C(=O)c2cc(NC(=O)c3ccc(F)cc3)ccc2OC[C@@H]2O[C@H](CC(=O)NCC3CC3)CC[C@@H]21,n,x,x,x,x,x
C[C@@H]1CN([C@@H](C)CO)C(=O)c2cc(NC(=O)Cn3cnnn3)ccc2O[C@H]1CN(C)Cc1ccc(C(=O)O)cc1,n,x,x,x,x,x
O=C(C[C@H]1CC[C@@H](NC(=O)c2ccccc2)[C@H](CO)O1)NCc1ccc(Oc2ccccc2)cc1,n,x,x,x,x,x
Cc1cc(C(=O)NN=Cc2ccc(-c3ccc(F)cc3)o2)c(C)o1,n,n,16,n,n,n
COc1ccc(S(=O)(=O)N2CCCCC2)cc1N(C)S(=O)(=O)c1ccccc1,n,n,n,n,n,n
O=C(Nc1ccccc1N1CCOCC1)c1cc2ccccc2o1,n,n,n,n,n,n
CN1CCN(CC(=O)Nc2nc3ccccc3s2)CC1,n,n,n,n,n,n
Cc1cnn(C(=S)NCCc2ccccc2)c1,46,n,n,n,n,n
CCn1c(C(=O)NC2CCC(C)CC2)cc2sccc21 (stereo not given),52,n,n,n,n,n
COc1ccc2cc3cc(C(=O)Nc4ccc5c(c4)OCO5)oc3nc2c1,n,n,26,n,n,n
CCc1cc2c(=O)c(-c3cnn(-c4ccccc4)c3)coc2c(CN2CCOCC2)c1O,54,n,n,n,n,n
C[C@@H]1CN([C@H](C)CO)C(=O)c2cccc(NC(=O)Nc3ccc(C(F)(F)F)cc3)c2O[C@H]1CN(C)S(C)(=O)=O,n,x,x,x,x,x
CC1CN(C(=S)NC(=O)c2ccc(Cl)cc2)CC(C)O1 (stereo not given),n,n,n,n,n,n
O=C(C[C@H]1C[C@@H]2c3cc(NC(=O)Nc4ccccc4F)ccc3O[C@@H]2[C@H](CO)O1)NC1CCCCC1,n,x,x,x,x,x
CCOC(=O)c1c(NC(=O)Nc2ccc(Cl)cc2)sc(C)c1C,n,n,n,n,x,n
CC(C)C[C@@H](CN1CCC[C@@H]1CN1C(=S)NC[C@@H]1Cc1ccc(O)cc1)N1C[C@H](Cc2ccc(O)cc2)N(CC2CCCCC2)C1=S,n,n,x,n,n,42.5
Cc1cc(Br)ccc1NC(=O)c1sc2ncnc(N3CCN(c4ccccn4)CC3)c2c1C,n,n,n,n,n,30.1
O=C(O)c1cccc2c1C(=O)c1ccccc1C2=O,n,n,n,n,n,n
COc1ccc(/C(N)=N/OC(=O)Cc2cccs2)cc1OC,x,n,n,n,n,n
COc1ccc(Cc2nc3ccc(C(=O)N(C)CCO)cc3o2)cc1,n,n,n,n,n,n
CCOC(=O)c1c(C)cccc1OCC(N)=O,n,n,25,n,n,n
C[C@@H]1CN([C@@H](C)CO)C(=O)c2ccccc2-c2ccccc2CO[C@@H]1CN(C)S(C)(=O)=O,n,x,x,x,x,x
CCCCC(=O)NC(=S)Nc1cccc(NC(=O)CC)c1,n,n,n,n,n,n
COc1cc(C)ccc1OCC(=O)NC1CCCCCC1,69.3,n,n,n,n,n
C[C@@H]1CN([C@@H](C)CO)S(=O)(=O)c2ccc(C#CC3CC3)cc2O[C@H]1CN(C)C(=O)CC1CC1,n,x,x,x,x,x
SMILES,esBAF inh,SMARCA2 act,GRIN3A LBD mod,SKN-1 block,Vif imaging,NadD block
CO[C@H]1CN(C)C(=O)c2ccc(NC(=O)C3CC3)cc2OC[C@H](C)N(CC2CCOCC2)C[C@H]1C,n,x,x,x,x,x
COc1ccc(-c2nc(CS(=O)(=O)CC(=O)NCCc3ccccc3)c(C)o2)cc1,n,n,n,n,56.4,n
O=C(Nc1ccc(F)cc1)c1ccc(S(=O)(=O)N2CCOCC2)o1,n,n,n,n,53,n
O=C(NC[C@H]1[C@@H](c2ccccc2)[C@@H](CO)N1Cc1ccccn1)C1CC1,n,x,x,x,x,x
Cc1ccccc1C(=O)NC(=S)Nc1sc2c(c1C#N)CCC(C)C2 (stereo not given),n,n,14,n,n,n
COc1ccc(S(=O)(=O)N[C@H]2CC[C@@H](CC(=O)N3CCN(c4ccccc4)CC3)O[C@H]2CO)cc1,n,x,x,x,x,x
CN(C)c1ccc(/C=C(/C#N)C(=O)NCc2ccccc2)o1,48,n,n,n,x,n
COc1cccc(C(=O)/C=C/Nc2ccc(S(=O)(=O)Nc3cccc(C(C)=O)c3)cc2)c1,n,n,13,n,n,n
COc1ccc(OC)c(Nc2nc(-c3sc(N)nc3C)cs2)c1,x,n,n,n,n,31.8
COc1ccc(Nc2cc(Nc3cc(OC)c(OC)c(OC)c3)ncn2)cc1,n,n,13.6,n,n,n
O=C(NNC(=O)c1cc2ccccc2cc1O)Nc1ccc(Br)cc1,x,n,19,n,x,n
C[C@@H]1CN([C@@H](C)CO)C(=O)c2cc(NC(=O)Cc3ccccc3)ccc2O[C@H]1CN(C)C(=O)Nc1ccc2c(c1)OCO2,n,x,x,x,x,x
O=[N+]([O-])c1ccc(COc2ccc(CN3CCCCC3)cc2)cc1,n,n,n,39.7,n,n
COCC(=O)N(C)C[C@H]1Oc2cc(C#CCC(C)C)ccc2S(=O)(=O)N([C@@H](C)CO)C[C@H]1C,n,x,x,x,x,x
Cc1nc(SCc2ccccc2)c2ccsc2n1,x,n,n,n,n,n
CCC(=O)Nc1ccc2c(c1)C(=O)N(C)C[C@H](OC)[C@@H](C)CN(C(=O)CC1CC1)[C@H](C)CO2,n,x,x,x,x,x
O=C(NC(=S)NNC(=O)c1ccccc1O)c1ccco1,x,n,n,n,n,n
COc1ccc(C(c2nnnn2C2CCCC2)N2CCN(C3CCCC3)CC2)cc1OC (stereo not given),n,n,10.8,n,n,n
CC(C)COc1ccc(-c2nn(-c3ccccc3)cc2C(=O)Nc2nccs2)cc1,n,n,10,n,n,n
O=C(CSc1nc(-c2ccc(F)cc2)cs1)N1CCOCC1,66,n,n,n,n,n
C=CCNC(=S)N/N=C/c1ccc(-c2cccc([N+](=O)[O-])c2)o1,x,n,n,n,n,n
C[C@H](CO)N1C[C@H](C)[C@@H](CN(C)CC2CC2)OCCCC[C@H](C)Oc2ccc(NS(=O)(=O)c3ccc(F)cc3)cc2C1=O,n,x,x,x,x,x
CCCCC(=O)OCC(=O)Nc1ccc(OC(F)F)cc1,n,n,13,n,n,n
CC(=O)Nc1ccc(NC(=O)Nc2ccccc2)cc1,n,n,19.4,n,n,n
